Hits are enriched below; roughly 0.74% of the tested compounds scored in any of these assays.
Tb hexokinase: blocks Trypanosoma brucei hexokinase 1 activity | inhibition, % at 10 µM | hit rate 0.11% among 220,000 | recombinant TbHK1, G6PDH-coupled NADH A340;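 active = inhibition of 50% or more in the single-dose primary screen; inactive = inhibition below 50%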
p97 inhibitor: blocks human p97 ATPase activity; inhibition, % at 8 µM; P55072; AID 1481; recombinant p97 ATPase, Kinase-Glo ATP luminescence, 3 h; hit rate 0.42% among 220,000; in the data active = inhibition above about 15%
Efa HMGR inh: blocks class II HMG-CoA reductase of Enterococcus faecalis. purified E. faecalis HMGR, NADPH absorbance 340 nm kinetic. inhibition, % at 10 µM. hit rate 0.41% among 190,000;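 active = inhibition above a set limit, the median over all tested compounds plus 3 SD, cut at about 9.5% in these data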;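 note: enzyme runs in reverse so mevalonate oxidation gives rising NADPH absorbance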
Furin inhibitor: blocks human furin protease activity. hit rate 0.061% among 220,000. inhibition, % at 20 µM or 30 µM. AID 463115. P09958. purified furin, fluorogenic substrate cleavage; in the data active = inhibition above about 25%
Target sequence (P09958 108-714 limits assumed): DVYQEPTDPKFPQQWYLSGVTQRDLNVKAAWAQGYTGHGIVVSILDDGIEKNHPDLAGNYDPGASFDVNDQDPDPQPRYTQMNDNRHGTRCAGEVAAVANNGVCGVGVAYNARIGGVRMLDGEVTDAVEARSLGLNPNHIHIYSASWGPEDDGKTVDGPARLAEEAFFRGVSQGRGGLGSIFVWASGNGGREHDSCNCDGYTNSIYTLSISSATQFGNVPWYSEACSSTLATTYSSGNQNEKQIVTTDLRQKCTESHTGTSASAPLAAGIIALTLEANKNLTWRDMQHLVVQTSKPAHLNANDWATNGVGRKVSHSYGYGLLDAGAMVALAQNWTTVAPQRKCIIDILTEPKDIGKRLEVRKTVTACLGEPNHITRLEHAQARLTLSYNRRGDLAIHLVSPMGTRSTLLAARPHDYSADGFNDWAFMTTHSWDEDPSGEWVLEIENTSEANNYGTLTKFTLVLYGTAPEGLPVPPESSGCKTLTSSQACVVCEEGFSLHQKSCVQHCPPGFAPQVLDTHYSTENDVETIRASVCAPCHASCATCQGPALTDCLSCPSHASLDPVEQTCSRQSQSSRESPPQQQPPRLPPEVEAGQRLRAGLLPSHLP
Redox H2O2 prof: compounds producing H2O2 with reducing agent – biochemical, NIH compound library profiling, artefact control for MLSCN library redox annotation, primary screen; AID 878; hit rate 0.03% among 200,000; DTT-dependent redox cycling H2O2, phenol red/HRP absorbance; 100% = 100 µM peroxide control, 0% = buffer; activation, % at 10 µM;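 active = activation of at least 50% relative to the plate's high and low controls in the primary single-dose screen; inactive = activation below 50%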;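 note: compound incubated with DTT at 0.8 mM final as the reducing agent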
p-CIP stab down: p/CIP protein destabilization | Q05BA5 | hit rate 0.01% among 290,000 | F442A p/CIP-EGFP cells, EGFP fluorescence, 16 h | decrease of EGFP signal, % at 10 µM;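 active = EGFP signal decrease of at least 30% at 10 µM or well 3 SD below plate mean, unless failing retest; inactive = the rest, including hits failing retest or dose response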
p97 inh conf: human p97 ATPase inhibition, confirmation; shares compounds with p97 inhibitor; recombinant p97 ATPase, Kinase-Glo ATP luminescence; inhibition, % at 8 µM; hit rate 44% among 760; AID 1517;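 active = percent inhibition of p97 ATPase above a set limit, the primary screen's mean plus 3 SD, cut at about 15% in these data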
Large screens that a line does not name were inactive (follow-up assays come after a bar, where shown).

Cc1[nH]n(S(=O)(=O)c2ccccc2)c(=O)c1N=Nc1cccc(Cl)c1	none (no result: Tb hexokinase, p97 inhibitor, Efa HMGR inh, Furin inhibitor, Redox H2O2 prof)
CCOC(=O)C(C)Oc1cccc2c(=O)n(CC(=O)Nc3ccc4c(c3)OCCO4)ccc12 (stereo not drawn)	p97 inhibitor 35 | p97 inh conf inactive
CCc1nnc(NC(=O)CSc2nnc(CNc3cccc(Cl)c3)n2CC)s1	none
Cc1cc2ncn(S(=O)(=O)N3CCCCC3)c2cc1C	none
COCc1ccc(CN2CCCC(CO)(Cc3ccccc3)C2)o1 (stereo not drawn)	none
COc1cccc(Nc2ccccc2C(=O)O)c1	p97 inhibitor 16 | p97 inh conf inactive
CC(=O)N1c2ccc(S(=O)(=O)N3CCCC(C(=O)NC4CCCC(C)C4C)C3)cc2CC1C (stereo not drawn)	none (no result: Tb hexokinase, p97 inhibitor, Efa HMGR inh, Furin inhibitor, Redox H2O2 prof)
CC(=O)NCCC(=O)Nc1ccc(C(N)=O)cc1	p97 inhibitor 23 | p97 inh conf inactive
O=C1NN(c2cccc(Br)c2)C(=O)/C1=C/c1cccs1	p97 inhibitor 17 (no result: Efa HMGR inh, Redox H2O2 prof) | p97 inh conf 23
O=C(N/N=C/c1cccs1)c1cc(-c2ccc3ccccc3c2)n[nH]1	none
C[N+](C)(CC#N)C/C=C\c1ccccc1	p97 inhibitor 17 | p97 inh conf inactive
CCCc1ccc2oc(C(=O)N(C)CCn3ccnc3C)c(C)c2c1	none (no result: Tb hexokinase, p97 inhibitor, Efa HMGR inh, Furin inhibitor, Redox H2O2 prof)
O=[n+]1c2c(n([O-])c3ccccc31)CCCC2	p97 inhibitor 15 | p97 inh conf inactive
O=C1NN(c2ccccc2)C(=O)/C1=C/c1cccs1	none
O=C(COC(=O)c1ccc2c(c1Cl)C(=O)c1ccccc1C2=O)NC1CC1	p97 inhibitor 25 | p97 inh conf 22
COC(=O)c1ccc(NC(=O)CSCc2ccccc2)cc1	none
COc1ccc(C2C(C#N)=C(N)Oc3cc(O)ccc32)cc1Cl (stereo not drawn)	none (no result: Tb hexokinase, p97 inhibitor, Efa HMGR inh, Furin inhibitor, Redox H2O2 prof)
COC(=O)c1sc(-c2cccs2)cc1NC(=O)/C=C/C(=O)O	p97 inhibitor 25 (no result: Efa HMGR inh, Redox H2O2 prof) | p97 inh conf 23
CCC1CSC(Nc2ccc(C(=O)/C=C/c3ccc(OC)c(OC)c3)cc2)=N1 (stereo not drawn)	none
CCOC(=O)c1c(CC(C)C)csc1NC(=O)c1ccccc1C(=O)O	p97 inhibitor 18 (no result: Efa HMGR inh, Redox H2O2 prof) | p97 inh conf 22
O=C(N/N=C/c1cccs1)c1cc(-c2cccc3ccccc23)n[nH]1	p97 inhibitor 16 | p97 inh conf 27
CCCC(=O)Nc1ccc(C(N)=O)cc1	none
CCOC(=O)CCc1c(C)nc2cc(-c3ccccc3OC)[nH]n2c1=O	none
O=C(CCCN1C(=O)/C(=C/c2ccco2)SC1=S)Nc1cccc(C(=O)O)c1	p97 inhibitor 33 (no result: Efa HMGR inh, Redox H2O2 prof) | p97 inh conf inactive
CN(Cc1ccccc1)C(=O)CCC1CCN(C(=O)CCC(F)(F)F)CC1	none (no result: Tb hexokinase, p97 inhibitor, Efa HMGR inh, Furin inhibitor, Redox H2O2 prof)
